Test results from PubChem BioAssay (NCI).
This is part of a sample that, as a whole, favours compounds with a hit. Of some 83,000 tested, about 20% had one in any assay.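 96-well plates, one dose, 48 hours. Percent growth reported; active if below 10.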 Unmarked numbers belong to inactive results. Calls of active or inactive are those of the source.

The compounds below were run on SK-MEL-5 melanoma (assay: NCI-60 one-dose screen, 48 h (100 = growth as untreated, 0 = no growth, -100 = all killed)). Settings: 10 µM unless noted.
Protocol: Growth inhibition of the SK-MEL-5 human tumor cell line is measured as a screen for anti-cancer activity. Cells are grown in 96 well plates and exposed to the test compound for 48 hours. Compounds are tested at a single concentration, which is 10^-5 M for most compounds. The reported endpoint is percent growth (GI% or GIPRCNT), where numbers from 0 - 100% represent growth inhibition, and numbers from -100% - 0 represent cell death. For example, a value of 40 represents 60% growth inhibition. A value of 0 means no net growth occurred over the course of the experiment. A value of -40 indicates 40% of cells at the beginning of the experiment died by the end of the experiment. A value of -100 means all cells are dead at the end of the experiment.
NCI-60 Human Tumor Cell Lines Screen was performed using the standard one-dose NCI protocol, which is described in more detail at https://dtp.cancer.gov/discovery_development/nci-60/default.htm.
Compounds with GIPRCNT values below 10 were considered active. Activity score was based on GIPRCNT using the following formula: […]
Score is 0 for GIPRCNT values of 100 or above, 50 for GIPRCNT values of 0, and 100 for GIPRCNT values of -100.
In the case of `c1ccc(-c2[nH]c3ccccc3c2-c2ccccc2)cc1`, the growth is reported as 104%. With `CCOC(=O)c1ccc(NC(=O)NC2=NCCS2)cc1` the growth was 75.9%. In the case of `c1ccc2c(c1)cnc1ccccc12`, the growth is reported as 98.5%. `CC1CN(CCCOC(=O)Nc2ccc(Cl)cc2)CCN1C(C)(C)C` (stereo not given) gave a growth of 97.6%. Compound `CCC(=O)NC(O)C(Cl)(Cl)C(C)Cl` (stereo not given) has a growth of 97.7%. With `O=C(/C=C/c1cc([N+](=O)[O-])ccc1Cl)c1ccccc1` the growth was 87.3%. Work on `Fc1ccc2c(CN3CCO[C@H](COc4cccc(Cl)c4)C3)c[nH]c2c1` yielded a growth of 63.4%. Work on `Nc1ncnc2c1N=C(c1ccc(F)cc1)CC(c1sc(Cl)nc1Cl)N2` (stereo not given) yielded a growth of 92%. `Cc1n(Cc2ccc3ccccc3n2)cc[n+]1Cc1ccc2ccccc2c1` was tested, and the growth was -87.6% (active). For `COc1ccc(C2=Nn3c(nnc3-c3ccc(Cl)cc3N)SC2)cc1`, the growth was 97.8%. `CCCOC(=O)C1c2cc3c(cc2CC(C)C1C(=O)OCCC)OCO3` (stereo not given) gave a growth of 92.4%. With `CC(=O)[C@@]1(O)[C@H](C)C[C@H]2[C@@H]3C=C(C)C4=Cc5c(cnn5-c5ccccc5)C[C@]4(C)[C@H]3[C@@H](O)C[C@@]21C` the growth was 38.1%. For `CCN(CC)c1ccc2nc3c4ccccc4c(=O)cc-3n(-c3ccccc3)c2c1`, the growth was -98.1% (active). For `COc1cc2cc(C(=O)Nc3ccccc3)c(N)nc2cc1OC`, the growth was -95.1% (active). In the case of `c1ccc(C2=Nc3ccccc3SC2)cc1`, the growth is reported as 105%. Compound `C=CCN(CCOC(=O)c1ccc([N+](=O)[O-])cc1)CCOC(=O)c1ccc([N+](=O)[O-])cc1` has a growth of 94.8%. With `O=C1Nc2ccccc2/C1=C/c1c[nH]c2ccccc12` the growth was 94.2%. `COc1ccc(/C(=C\c2cc(OC)c(OC)c(OC)c2)C(=O)Nc2nc3ccc(Cl)cc3s2)cc1` was tested, and the growth was 87.6%. `CC(=O)c1c(C)nc(-c2cc(C)cc(Cl)c2)nc1-c1cccc(Oc2ccccc2)c1` showed a growth of 77.1%. Compound `Fc1[nH]nc2ccc([C@@H]3Nc4ccc5[nH]ncc5c4[C@H]4C5CCC(C5)[C@@H]34)cc12` (stereo not given in full) has a growth of 25.7%. With `COC(=O)c1ccc(NC(N)=NCCC(C)(C)c2ccc(C(F)(F)F)cc2)nc1` the growth was -85.4% (active). For `Cc1ccccc1N1C(c2ccccc2)=NNC12C=CC(=O)c1c(O)cccc12` (stereo not given), the growth was -26.3% (active). Compound `CCN(CC)CCCC(C)Nc1cnc(C(=O)Nc2cc(C)cc3cccnc23)cn1` (stereo not given) has a growth of 83.1%. `O=C(C=P(c1ccccc1)(c1ccccc1)c1ccccc1)CCl` was tested, and the growth was -4.76% (active). With `CC(C)c1ccc(Cn2ccc3c4c(N)nc(NC5CC5)nc4ccc32)cc1` the growth was -96.1% (active). For `Fc1ccc(-c2ccnc3nc(-c4ccncc4)nn23)cc1`, the growth was 106%. `CN(C)c1ccc(C(c2ccccc2)c2ccc(N(C)C)cc2)cc1` was tested, and the growth was 106%. `C=CCn1c(C)nc2cc(Nc3nc(Nc4ccc5nc(C)n(CC=C)c5c4)nc4ccccc34)ccc21` gave a growth of 99.7%. In the case of `COc1ccccc1NC(=O)OCC12COCN1COC2`, the growth is reported as 99.5%. `Cc1ccc2cc3c(NC(=O)c4cccnc4)nn(C)c3nc2c1` was tested, and the growth was 83.1%. `COc1cc(CN2CCO[C@H](COc3cccc(F)c3)C2)ccc1Cl` showed a growth of 37.7%. Work on `Cc1ccc(NC(=O)c2[nH]c(SCCN(C)C)nc2-c2ccc(F)cc2)cc1Nc1ccc2ncn(C)c(=O)c2c1` yielded a growth of 30.8%. In the case of `CS(=O)(=O)Nc1cc(-c2cc3ncc(C#N)c(Nc4ccc(Oc5ccccc5)c(Cl)c4)c3s2)cnc1Cl`, the growth is reported as 52.5%. In the case of `Cc1ccc(N2C3c4ccccc4N(S(=O)(=O)c4ccc(C)cc4)C2c2ccccc2N3S(=O)(=O)c2ccc(C)cc2)cc1`, the growth is reported as 103%. For `COc1ccc(/C=c2\c(=O)n(-c3ccccc3)c3nn4c(=O)c(=O)[nH]nc4n23)cc1`, the growth was 101%. `Cc1c(-c2ccc(-c3ccccc3F)cc2)nc2ccc(F)cc2c1C(=O)O` was tested, and the growth was 40.4%. `C=CCn1c(SCC(=O)Nc2ccc(/C(C)=N\O)cc2)nnc1-c1cc(-c2ccccc2)nc2ccccc12` showed a growth of 48.4%. Work on `N#CC1=C(N)Oc2nc[nH]c(=O)c2C1c1cccs1` (stereo not given) yielded a growth of 102%. `COc1cc(NCCCCC(C)N)c2nccc(C)c2c1` (stereo not given) showed a growth of 87.7%. For `Cc1cc(NC(=O)C2c3ccccc3C(=O)N(CC(C)C)C2c2cccs2)no1` (stereo not given), the growth was 14.2%.
